# Measured values from PMC12529666, “Dysregulation of AGO2-miRNA dynamics underlies the AGO2-associated Lessel–Kreienkamp syndrome”.
# Numbering of substitutions follows the chain as printed.
# B1: GTGCTTTG (ssRNA)
# RNA 1: GAGUUCUACAGUCCGACGAUCCCAACGUGCUUUGCACCUGGAAUUCUCGGGUGCCAA
# RNA 2: UGGAGUGUGACAAUGGUGUUUG
# DNA 1: GATCGTCGGACTGTAGAACTC
# DNA 2: TTGGCACCCGAGAATTCCA
# modifications: constant regions annealed to DNA blockers; guide miR-122 5' phosphate
# B2: GTGTTCCA (ssRNA)
# RNA 1: B1 RNA 1 with C30U, U32C, U33C, G34A
# RNA 2: UGGAGUGUGACAAUGGUGUUUG
# DNA 1: GATCGTCGGACTGTAGAACTC
# DNA 2: TTGGCACCCGAGAATTCCA
# modifications: constant regions annealed to DNA blockers; guide miR-122 5' phosphate
# B3: ATACCCTA (ssRNA)
# RNA 1: B1 RNA 1 with G27A, G29A, U31C, U32C, G34A
# RNA 2: UGGAGUGUGACAAUGGUGUUUG
# DNA 1: GATCGTCGGACTGTAGAACTC
# DNA 2: TTGGCACCCGAGAATTCCA
# modifications: constant regions annealed to DNA blockers; guide miR-122 5' phosphate
# B4: GTGCTTCA (ssRNA)
# RNA 1: B1 RNA 1 with U33C, G34A
# RNA 2: UGGAGUGUGACAAUGGUGUUUG
# DNA 1: GATCGTCGGACTGTAGAACTC
# DNA 2: TTGGCACCCGAGAATTCCA
# modifications: constant regions annealed to DNA blockers; guide miR-122 5' phosphate
# B5: GTACCCTA (ssRNA)
# RNA 1: B1 RNA 1 with G29A, U31C, U32C, G34A
# RNA 2: UGGAGUGUGACAAUGGUGUUUG
# DNA 1: GATCGTCGGACTGTAGAACTC
# DNA 2: TTGGCACCCGAGAATTCCA
# modifications: constant regions annealed to DNA blockers; guide miR-122 5' phosphate
# B6: GCATCTTA (ssRNA)
# RNA 1: B1 RNA 1 with U28C, G29A, C30U, U31C, G34A
# RNA 2: UGGAGUGUGACAAUGGUGUUUG
# DNA 1: GATCGTCGGACTGTAGAACTC
# DNA 2: TTGGCACCCGAGAATTCCA
# modifications: constant regions annealed to DNA blockers; guide miR-122 5' phosphate
# B7: ATGCTTTA (ssRNA)
# RNA 1: B1 RNA 1 with G27A, G34A
# RNA 2: UGGAGUGUGACAAUGGUGUUUG
# DNA 1: GATCGTCGGACTGTAGAACTC
# DNA 2: TTGGCACCCGAGAATTCCA
# modifications: constant regions annealed to DNA blockers; guide miR-122 5' phosphate
# B8: GCATTTTA (ssRNA)
# RNA 1: B1 RNA 1 with U28C, G29A, C30U, G34A
# RNA 2: UGGAGUGUGACAAUGGUGUUUG
# DNA 1: GATCGTCGGACTGTAGAACTC
# DNA 2: TTGGCACCCGAGAATTCCA
# modifications: constant regions annealed to DNA blockers; guide miR-122 5' phosphate
# B9: GCACCCTG (ssRNA)
# RNA 1: B1 RNA 1 with U28C, G29A, U31C, U32C
# RNA 2: UGGAGUGUGACAAUGGUGUUUG
# DNA 1: GATCGTCGGACTGTAGAACTC
# DNA 2: TTGGCACCCGAGAATTCCA
# modifications: constant regions annealed to DNA blockers; guide miR-122 5' phosphate
# B10: GCACTTTA (ssRNA)
# RNA 1: B1 RNA 1 with U28C, G29A, G34A
# RNA 2: UGGAGUGUGACAAUGGUGUUUG
# DNA 1: GATCGTCGGACTGTAGAACTC
# DNA 2: TTGGCACCCGAGAATTCCA
# modifications: constant regions annealed to DNA blockers; guide miR-122 5' phosphate
# B11: GCGCTTTA (ssRNA)
# RNA 1: B1 RNA 1 with U28C, G34A
# RNA 2: UGGAGUGUGACAAUGGUGUUUG
# DNA 1: GATCGTCGGACTGTAGAACTC
# DNA 2: TTGGCACCCGAGAATTCCA
# modifications: constant regions annealed to DNA blockers; guide miR-122 5' phosphate
# B12: GTATTTTA (ssRNA)
# RNA 1: B1 RNA 1 with G29A, C30U, G34A
# RNA 2: UGGAGUGUGACAAUGGUGUUUG
# DNA 1: GATCGTCGGACTGTAGAACTC
# DNA 2: TTGGCACCCGAGAATTCCA
# modifications: constant regions annealed to DNA blockers; guide miR-122 5' phosphate
# B13: GTGCTCTA (ssRNA)
# RNA 1: B1 RNA 1 with U32C, G34A
# RNA 2: UGGAGUGUGACAAUGGUGUUUG
# DNA 1: GATCGTCGGACTGTAGAACTC
# DNA 2: TTGGCACCCGAGAATTCCA
# modifications: constant regions annealed to DNA blockers; guide miR-122 5' phosphate
# B14: GTATTCTA (ssRNA)
# RNA 1: B1 RNA 1 with G29A, C30U, U32C, G34A
# RNA 2: UGGAGUGUGACAAUGGUGUUUG
# DNA 1: GATCGTCGGACTGTAGAACTC
# DNA 2: TTGGCACCCGAGAATTCCA
# modifications: constant regions annealed to DNA blockers; guide miR-122 5' phosphate
# B15: ACATTCTG (ssRNA)
# RNA 1: B1 RNA 1 with G27A, U28C, G29A, C30U, U32C
# RNA 2: UGGAGUGUGACAAUGGUGUUUG
# DNA 1: GATCGTCGGACTGTAGAACTC
# DNA 2: TTGGCACCCGAGAATTCCA
# modifications: constant regions annealed to DNA blockers; guide miR-122 5' phosphate
# B16: ATACCCCA (ssRNA)
# RNA 1: B1 RNA 1 with G27A, G29A, U31C, U32C, U33C, G34A
# RNA 2: UGGAGUGUGACAAUGGUGUUUG
# DNA 1: GATCGTCGGACTGTAGAACTC
# DNA 2: TTGGCACCCGAGAATTCCA
# modifications: constant regions annealed to DNA blockers; guide miR-122 5' phosphate
# B17: GCGCCCTG (ssRNA)
# RNA 1: B1 RNA 1 with U28C, U31C, U32C
# RNA 2: UGGAGUGUGACAAUGGUGUUUG
# DNA 1: GATCGTCGGACTGTAGAACTC
# DNA 2: TTGGCACCCGAGAATTCCA
# modifications: constant regions annealed to DNA blockers; guide miR-122 5' phosphate
# B18: ACACTTTG (ssRNA)
# RNA 1: B1 RNA 1 with G27A, U28C, G29A
# RNA 2: UGGAGUGUGACAAUGGUGUUUG
# DNA 1: GATCGTCGGACTGTAGAACTC
# DNA 2: TTGGCACCCGAGAATTCCA
# modifications: constant regions annealed to DNA blockers; guide miR-122 5' phosphate
# B19: GCGTTCCG (ssRNA)
# RNA 1: B1 RNA 1 with U28C, C30U, U32C, U33C
# RNA 2: UGGAGUGUGACAAUGGUGUUUG
# DNA 1: GATCGTCGGACTGTAGAACTC
# DNA 2: TTGGCACCCGAGAATTCCA
# modifications: constant regions annealed to DNA blockers; guide miR-122 5' phosphate
# B20: ACACCCTG (ssRNA)
# RNA 1: B1 RNA 1 with G27A, U28C, G29A, U31C, U32C
# RNA 2: UGGAGUGUGACAAUGGUGUUUG
# DNA 1: GATCGTCGGACTGTAGAACTC
# DNA 2: TTGGCACCCGAGAATTCCA
# modifications: constant regions annealed to DNA blockers; guide miR-122 5' phosphate
# B21: GTACCCCA (ssRNA)
# RNA 1: B1 RNA 1 with G29A, U31C, U32C, U33C, G34A
# RNA 2: UGGAGUGUGACAAUGGUGUUUG
# DNA 1: GATCGTCGGACTGTAGAACTC
# DNA 2: TTGGCACCCGAGAATTCCA
# modifications: constant regions annealed to DNA blockers; guide miR-122 5' phosphate
# B22: GCGTTCTA (ssRNA)
# RNA 1: B1 RNA 1 with U28C, C30U, U32C, G34A
# RNA 2: UGGAGUGUGACAAUGGUGUUUG
# DNA 1: GATCGTCGGACTGTAGAACTC
# DNA 2: TTGGCACCCGAGAATTCCA
# modifications: constant regions annealed to DNA blockers; guide miR-122 5' phosphate
# Target: AGO2 L192P (Homo sapiens, UniProt Q9UKV8 1-859, L192P;S387D;S824A;S828D;S831D;S834A)
# Assay: RNA Bind-n-Seq (nitrocellulose filter binding and sequencing); miR-122 guide loaded in AGO2; 60 min incubation; 30 mM Tris pH 8.0, 100 mM potassium acetate, 2 mM magnesium acetate, 0.5 mM TCEP, 0.005% NP-40, 0.01 mg/ml yeast tRNA; 3 nM AGO2-miR-122, 100 nM RNA library; 60; high values mean tight binding
# Settings: protein: recombinant; tags: His6 (N-terminal, pFastBac HTA)
# In short: (§1)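 His-tagged AGO2 was expressed in Sf9 insect cells by baculovirus, loaded with a synthetic guide RNA, and purified by Ni-NTA and a biotinylated capture oligo. Bound RNA was extracted, reverse-transcribed, barcode-amplified and Illumina-sequenced. Fold enrichment is each sequence's read fraction divided by its input-library read fraction.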
# Sequence of AGO2 L192P (Q9UKV8 whole entry L192P/S387D/S824A/S828D/S831D/S834A): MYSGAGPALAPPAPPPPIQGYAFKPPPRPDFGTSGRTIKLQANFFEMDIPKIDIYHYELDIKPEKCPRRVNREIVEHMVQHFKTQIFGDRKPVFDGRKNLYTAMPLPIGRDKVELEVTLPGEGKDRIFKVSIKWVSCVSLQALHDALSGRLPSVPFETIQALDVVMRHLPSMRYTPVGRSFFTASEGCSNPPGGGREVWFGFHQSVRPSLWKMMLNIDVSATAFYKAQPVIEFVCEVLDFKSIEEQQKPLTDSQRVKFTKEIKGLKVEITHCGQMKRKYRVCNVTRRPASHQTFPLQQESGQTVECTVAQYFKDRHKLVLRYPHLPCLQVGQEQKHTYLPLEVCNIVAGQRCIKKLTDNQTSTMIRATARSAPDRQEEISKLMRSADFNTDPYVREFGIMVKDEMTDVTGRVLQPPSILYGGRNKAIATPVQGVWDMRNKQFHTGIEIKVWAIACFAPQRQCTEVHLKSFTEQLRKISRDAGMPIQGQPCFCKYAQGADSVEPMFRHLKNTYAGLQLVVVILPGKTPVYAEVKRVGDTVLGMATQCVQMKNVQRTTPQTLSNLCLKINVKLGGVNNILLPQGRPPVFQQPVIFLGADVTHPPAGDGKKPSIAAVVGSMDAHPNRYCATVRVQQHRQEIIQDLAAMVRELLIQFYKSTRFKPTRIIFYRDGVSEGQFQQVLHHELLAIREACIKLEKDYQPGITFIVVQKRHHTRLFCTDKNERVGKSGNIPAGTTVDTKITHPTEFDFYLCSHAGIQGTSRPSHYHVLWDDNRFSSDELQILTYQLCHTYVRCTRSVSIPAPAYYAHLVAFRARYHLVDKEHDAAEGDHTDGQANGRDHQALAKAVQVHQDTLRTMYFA
row,Binder,binding signal
1,B1,0.45 fold enrichment over input
2,B2,0.444 fold enrichment over input
3,B3,0.447 fold enrichment over input
4,B4,0.507 fold enrichment over input
5,B5,0.468 fold enrichment over input
6,B6,0.487 fold enrichment over input
7,B7,0.487 fold enrichment over input
8,B8,0.476 fold enrichment over input
9,B9,0.416 fold enrichment over input
10,B10,0.493 fold enrichment over input
11,B11,0.493 fold enrichment over input
12,B12,0.481 fold enrichment over input
13,B13,0.463 fold enrichment over input
14,B14,0.434 fold enrichment over input
15,B15,0.392 fold enrichment over input
16,B16,0.5 fold enrichment over input
17,B17,0.424 fold enrichment over input
18,B18,0.388 fold enrichment over input
19,B19,0.404 fold enrichment over input
20,B20,0.472 fold enrichment over input
21,B21,0.497 fold enrichment over input
22,B22,0.449 fold enrichment over input

# Target: AGO2 A367P (Homo sapiens, UniProt Q9UKV8 1-859, A367P;S387D;S824A;S828D;S831D;S834A)
# Assay: as above
# Settings: protein: recombinant; tags: His6 (N-terminal, pFastBac HTA)
# In short: as §1
# Sequence of AGO2 A367P (Q9UKV8 whole entry A367P/S387D/S824A/S828D/S831D/S834A): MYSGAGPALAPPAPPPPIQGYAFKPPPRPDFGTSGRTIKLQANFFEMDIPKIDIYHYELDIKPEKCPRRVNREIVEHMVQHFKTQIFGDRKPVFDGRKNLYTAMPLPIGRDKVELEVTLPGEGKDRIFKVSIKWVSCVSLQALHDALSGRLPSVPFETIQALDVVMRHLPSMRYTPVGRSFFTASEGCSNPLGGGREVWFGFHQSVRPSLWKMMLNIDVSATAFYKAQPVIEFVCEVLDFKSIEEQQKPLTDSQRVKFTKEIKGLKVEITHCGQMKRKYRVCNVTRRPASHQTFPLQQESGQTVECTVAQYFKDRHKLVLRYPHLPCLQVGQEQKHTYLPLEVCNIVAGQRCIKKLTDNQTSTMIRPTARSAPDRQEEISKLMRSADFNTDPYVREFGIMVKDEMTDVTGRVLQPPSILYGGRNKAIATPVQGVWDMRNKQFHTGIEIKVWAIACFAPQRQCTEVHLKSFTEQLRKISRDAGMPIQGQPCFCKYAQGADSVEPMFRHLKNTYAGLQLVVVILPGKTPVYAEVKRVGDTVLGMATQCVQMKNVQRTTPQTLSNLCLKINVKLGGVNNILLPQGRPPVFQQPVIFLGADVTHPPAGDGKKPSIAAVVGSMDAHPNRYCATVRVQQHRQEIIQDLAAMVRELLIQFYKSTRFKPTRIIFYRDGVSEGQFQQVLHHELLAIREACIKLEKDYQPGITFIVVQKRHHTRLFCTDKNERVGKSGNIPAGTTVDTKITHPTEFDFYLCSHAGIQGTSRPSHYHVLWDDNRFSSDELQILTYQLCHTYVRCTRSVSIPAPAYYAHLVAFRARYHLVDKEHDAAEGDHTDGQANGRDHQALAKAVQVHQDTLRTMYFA
row,Binder,binding signal
1,B1,0.177 fold enrichment over input
2,B2,0.197 fold enrichment over input
3,B3,0.148 fold enrichment over input
4,B4,0.218 fold enrichment over input
5,B5,0.168 fold enrichment over input
6,B6,0.189 fold enrichment over input
7,B7,0.175 fold enrichment over input
8,B8,0.18 fold enrichment over input
9,B9,0.171 fold enrichment over input
10,B10,0.209 fold enrichment over input
11,B11,0.201 fold enrichment over input
12,B12,0.166 fold enrichment over input
13,B13,0.178 fold enrichment over input
14,B14,0.164 fold enrichment over input
15,B15,0.13 fold enrichment over input
16,B16,0.177 fold enrichment over input
17,B17,0.172 fold enrichment over input
18,B18,0.177 fold enrichment over input
19,B19,0.149 fold enrichment over input
20,B20,0.217 fold enrichment over input
21,B21,0.247 fold enrichment over input
22,B22,0.169 fold enrichment over input

# Target: AGO2 T357M (Homo sapiens, UniProt Q9UKV8 1-859, T357M;S387D;S824A;S828D;S831D;S834A)
# Assay: as above
# Settings: protein: recombinant; tags: His6 (N-terminal, pFastBac HTA)
# In short: as §1
# Sequence of AGO2 T357M (Q9UKV8 whole entry T357M/S387D/S824A/S828D/S831D/S834A): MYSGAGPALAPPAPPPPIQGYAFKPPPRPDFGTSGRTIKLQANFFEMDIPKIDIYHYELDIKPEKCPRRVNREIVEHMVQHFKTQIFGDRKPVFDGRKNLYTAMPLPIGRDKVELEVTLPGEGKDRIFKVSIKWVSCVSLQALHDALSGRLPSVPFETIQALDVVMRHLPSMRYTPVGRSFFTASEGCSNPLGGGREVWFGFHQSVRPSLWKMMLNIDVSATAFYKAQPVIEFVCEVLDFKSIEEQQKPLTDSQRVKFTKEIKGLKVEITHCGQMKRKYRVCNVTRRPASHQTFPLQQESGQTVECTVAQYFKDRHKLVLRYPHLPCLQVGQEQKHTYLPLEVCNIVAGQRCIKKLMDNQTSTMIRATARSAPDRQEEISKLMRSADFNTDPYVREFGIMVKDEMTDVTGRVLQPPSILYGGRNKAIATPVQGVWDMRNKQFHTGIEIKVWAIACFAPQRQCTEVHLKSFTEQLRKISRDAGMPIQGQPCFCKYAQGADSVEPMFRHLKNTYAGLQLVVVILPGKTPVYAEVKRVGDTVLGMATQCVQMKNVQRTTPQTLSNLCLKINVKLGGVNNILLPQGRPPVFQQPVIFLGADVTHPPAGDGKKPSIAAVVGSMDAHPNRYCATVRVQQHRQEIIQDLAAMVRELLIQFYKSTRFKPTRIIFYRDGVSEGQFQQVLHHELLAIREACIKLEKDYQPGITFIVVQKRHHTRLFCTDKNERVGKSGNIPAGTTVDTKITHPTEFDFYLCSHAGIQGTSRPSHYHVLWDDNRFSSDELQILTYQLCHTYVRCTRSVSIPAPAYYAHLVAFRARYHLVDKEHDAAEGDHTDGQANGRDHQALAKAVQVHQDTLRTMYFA
row,Binder,binding signal
1,B1,0.623 fold enrichment over input
2,B2,0.556 fold enrichment over input
3,B3,0.496 fold enrichment over input
4,B4,0.615 fold enrichment over input
5,B5,0.602 fold enrichment over input
6,B6,0.676 fold enrichment over input
7,B7,0.582 fold enrichment over input
8,B8,0.643 fold enrichment over input
9,B9,0.566 fold enrichment over input
10,B10,0.763 fold enrichment over input
11,B11,0.695 fold enrichment over input
12,B12,0.617 fold enrichment over input
13,B13,0.601 fold enrichment over input
14,B14,0.606 fold enrichment over input
15,B15,0.531 fold enrichment over input
16,B16,0.552 fold enrichment over input
17,B17,0.675 fold enrichment over input
18,B18,0.494 fold enrichment over input
19,B19,0.583 fold enrichment over input
20,B20,0.558 fold enrichment over input
21,B21,0.616 fold enrichment over input
22,B22,0.609 fold enrichment over input

# Target: AGO2 F182del (Homo sapiens, UniProt Q9UKV8 1-859, S387D;S824A;S828D;S831D;S834A;del182-182)
# Assay: as above
# Settings: protein: recombinant; tags: His6 (N-terminal, pFastBac HTA)
# In short: as §1
# Sequence of AGO2 F182del (Q9UKV8 other isoform, or with tags, fused parts or gaps S387D;S824A;S828D;S831D;S834A;del182-182): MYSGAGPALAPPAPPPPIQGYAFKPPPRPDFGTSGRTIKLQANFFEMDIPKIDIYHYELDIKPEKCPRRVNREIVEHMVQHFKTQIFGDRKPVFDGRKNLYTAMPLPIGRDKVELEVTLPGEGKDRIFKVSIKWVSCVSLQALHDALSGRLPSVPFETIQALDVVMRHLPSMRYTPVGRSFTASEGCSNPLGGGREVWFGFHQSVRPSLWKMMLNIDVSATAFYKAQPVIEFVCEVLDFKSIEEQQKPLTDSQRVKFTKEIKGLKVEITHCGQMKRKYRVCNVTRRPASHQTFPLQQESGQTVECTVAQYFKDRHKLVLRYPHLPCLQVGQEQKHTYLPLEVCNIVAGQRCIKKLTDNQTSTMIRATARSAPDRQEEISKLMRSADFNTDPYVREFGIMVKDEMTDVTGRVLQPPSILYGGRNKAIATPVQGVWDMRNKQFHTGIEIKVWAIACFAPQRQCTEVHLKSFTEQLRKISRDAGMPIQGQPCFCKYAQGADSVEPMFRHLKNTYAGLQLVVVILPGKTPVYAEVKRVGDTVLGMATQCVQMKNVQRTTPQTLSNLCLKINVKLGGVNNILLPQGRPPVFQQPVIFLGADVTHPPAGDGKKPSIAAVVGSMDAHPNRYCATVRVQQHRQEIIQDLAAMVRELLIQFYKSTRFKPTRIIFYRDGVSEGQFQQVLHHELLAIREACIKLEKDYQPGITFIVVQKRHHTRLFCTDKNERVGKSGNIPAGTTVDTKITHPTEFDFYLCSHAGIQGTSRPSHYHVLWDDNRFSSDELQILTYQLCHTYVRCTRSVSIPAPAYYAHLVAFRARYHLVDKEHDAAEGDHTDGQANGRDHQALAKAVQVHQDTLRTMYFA
row,Binder,binding signal
1,B2,0.125 fold enrichment over input
2,B4,0.235 fold enrichment over input
3,B8,0.123 fold enrichment over input
4,B9,0.176 fold enrichment over input
5,B10,0.122 fold enrichment over input
6,B16,0.199 fold enrichment over input
7,B20,0.942 fold enrichment over input
8,B21,0.455 fold enrichment over input
